Screens (PubChem BioAssay)
A549 viability: counter-screen for Nrf2 inhibitors: cytotoxicity in A549 cells; A549 ARE-Fluc cells, CellTiter-Fluor viability, 18-24 h; Potency, µM (highest dose often 46 µM), without a hit: top-dose activity change, negative = cytotoxicity, usual class: inhibitors; 0.16% of 390,000 active; AID 504648; further: potency means the concentration at half of the fitted maximal effect; on the % scale 0 is the no-effect control and ±100 the full control effect
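A549 ARE-Fluc cells in 5% FBS OPTI-MEM, 5000 cells/well, rested 2 h then exposed to compounds in concentration-response for 18-24 h at 37 °C. Viability by CellTiter-Fluor fluorescence (Ex 405/Em 525) after 30 min; luciferase luminescence (BugLite, 15 min, RT) read afterwards.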
mIDH1 inhibitor: human IDH1 R132H inhibition. Potency, µM (highest dose often 76.6 µM), for inactives: at the top dose activity change, negative = inhibition, actives largely listed as inhibitors. 0.093% of 390,000 active. IDH1-R132H enzyme, NADPH consumption, diaphorase/resazurin fluorescence. O75874; further: potency means the concentration at half of the fitted maximal effect; on the % scale 0 is the no-effect control and ±100 the full control effect; nearly all actives have a fitted effect of over 65% in size
Target sequence (O75874 whole entry R132H, stated change not applied): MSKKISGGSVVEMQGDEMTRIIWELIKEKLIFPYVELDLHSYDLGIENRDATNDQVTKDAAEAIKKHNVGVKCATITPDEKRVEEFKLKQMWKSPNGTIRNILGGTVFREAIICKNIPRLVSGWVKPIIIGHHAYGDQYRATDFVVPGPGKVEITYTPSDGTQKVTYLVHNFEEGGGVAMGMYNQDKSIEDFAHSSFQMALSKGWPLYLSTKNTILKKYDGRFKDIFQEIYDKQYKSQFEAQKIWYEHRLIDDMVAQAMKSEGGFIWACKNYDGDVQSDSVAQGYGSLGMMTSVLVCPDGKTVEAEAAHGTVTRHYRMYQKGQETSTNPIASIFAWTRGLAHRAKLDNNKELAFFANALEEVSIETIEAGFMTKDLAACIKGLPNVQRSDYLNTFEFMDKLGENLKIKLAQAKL
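IDH1-R132H (0.5 ug/mL) preincubated 30 min with compound, then NADPH (0.016 mM) and alpha-KG (2 mM) added; 80 min at RT, pH 7.5. Remaining NADPH coupled via diaphorase/resazurin to fluorescence (540/590 nm); concentration-response curves normalized to no-enzyme control.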
Apoferritin bind: binds horse apoferritin like a general anesthetic; apoferritin/1-aminoanthracene competitive binding, fluorescence; Potency, µM (doses to about 77.5 µM), for the others: top-dose activity change, negative = displacement, usual class: inhibitors; 0.074% of 350,000 active; further: potency means the concentration at half of the fitted maximal effect; on the % scale 0 is the no-effect control and ±100 the full control effect; nearly all actives have a fitted effect of over 20% in size
Target sequence (P02791 2-175 limits assumed): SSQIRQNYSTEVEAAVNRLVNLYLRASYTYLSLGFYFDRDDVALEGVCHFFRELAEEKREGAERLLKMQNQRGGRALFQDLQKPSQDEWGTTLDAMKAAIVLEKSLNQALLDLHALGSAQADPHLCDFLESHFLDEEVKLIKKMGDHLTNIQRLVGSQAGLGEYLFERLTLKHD
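Concentration-response curves derived by four-parameter Hill fitting of normalized fluorescence, where compounds displaced 1-AMA from 10 uM horse apoferritin following a brief 10 min room-temperature incubation; propofol titration acted as positive control.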
Nrf2 ARE act: activators of Nrf2 (ARE) signaling. AREc32 ARE-luciferase reporter (MCF7-derived line), luminescence, 24 h. 0.31% of 410,000 active. AID 624171. Potency, µM (top dose mostly 46.1 µM), for the others: at the top dose activation, actives largely listed as activators; further: potency means the concentration at half of the fitted maximal effect; % of control where 0% means no effect; nearly all actives have a fitted effect of over 65% in size
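Each well held 1000 AREc32 cells, which were incubated with compound for 24 hr at 37 deg C after overnight attachment, and ARE reporter activity was quantified by firefly luciferase luminescence.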
Nrf2 block: inhibitors of Nrf2 signaling; 2.1% of 360,000 active; Potency, µM (series often up to 46 µM), for the others: top-dose activity change, negative = inhibition, actives largely listed as inhibitors; A549 ARE-Fluc reporter, luciferase luminescence, 18-24 h; further: potency means the concentration at half of the fitted maximal effect; on the % scale 0 is the no-effect control and ±100 the full control effect; nearly all actives have a fitted effect of over 60% in size
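Quantitative HTS in A549 cells stably bearing an antioxidant response element-firefly luciferase construct. Inhibition of Nrf2-driven transcription was scored by luminescence after 18-24 h of compound exposure at 37 °C.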
Giardia killer: kills Giardia lamblia. Giardia lamblia trophozoite viability. activity change, % at 7.66 µM, hits read low. 0.15% of 340,000 active. AID 540267; in the data active means activity change below about -80%; inconclusive means between about -30% and that limit;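 further: parasites exposed to compound for two days anaerobically before the ATP read; on the % scale 0 is the no-effect control and ±100 the full control effect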
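Media and compound were dispensed first, then trophozoites at 100 cells/well; plates sat 48 hrs at 37 deg C without oxygen before ATP luminescence reagent was added and read after 15-30 min at room temperature.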
Numbers without * were called inactive; ? = inconclusive; / = not tested or not shown; [ ] = remark or other dose. The list is not random: actives were taken first. Their share in the collection is about 2.3%. Unless noted, the call rests on the fitted dose curve; in most records, active means well fitted curve in the direction sought with a large enough effect; inconclusive means small, poorly fitted or top-dose-only effect, or another doubt; inactive means no such curve, though single readings can be large; an effect the other way counts as inactive or inconclusive.

SMILES	A549 viability	mIDH1 inhibitor	Apoferritin bind	Nrf2 ARE act	Nrf2 block	Giardia killer
Cc1nnc(NC(=O)C2CCN(C(=O)c3ccsc3)CC2)s1	3%	/	/	/	-4%	-16
COC(=O)Cc1[nH]nc2c1C1(C(=O)N(Cc3ccccc3)c3ccccc31)C(C#N)=C(N)O2 (stereo unspecified)	-7%	2%	?	-1%	1%	0
CC(C)(C)n1nnnc1C(c1ccc(C(F)(F)F)cc1)N(Cc1ccccc1)Cc1ccco1 (stereo unspecified)	-27%	9%	3%	-1%	15µM*	-3
CCOC(=O)C1=C(C)N=C2c3ccccc3C(=O)C2C1c1ccc(Cl)cc1 (stereo unspecified)	16µM*	-9%	?	8%	?	-2
CN(C)c1cc[n+](CC(=O)Nc2cccc([N+](=O)[O-])c2)cc1	5%	-1%	-6%	-1%	-15%	3
O=C(Nc1ccc(Br)cc1)c1cccc(S(=O)(=O)Nc2ccc(Br)cc2)c1	/	/	-16%	/	/	/
O=C(C[n+]1ccc(C(=O)NCc2ccccc2)cc1)c1ccc2c(c1)OCCO2	2%	0%	-9%	0%	-18%	21
COC(=O)C1=C(C(=O)OC)[C@@H]2N(C)c3ccccc3[C@@]23C[C@@H](C(=O)OC)N(C(=O)c2cccs2)C3=N1	4%	7%	2%	0%	4%	15
Cc1nonc1OCCNc1ccc([N+](=O)[O-])cc1[N+](=O)[O-]	?	-1%	-7%	0%[9.22 µM]	-9%	-3
O=S(=O)(c1ccc(NC(=S)N2CCN(c3ccccc3F)CC2)cc1)N1CCOCC1	-3%	3%	-18%	-1%	13µM*	11
Cc1ccc2[nH]c3c(NCc4ccccc4)ncnc3c2c1	18µM*	7%	-10%	4%	5.2µM*	38
CCOC(=O)c1cnc(SCC(=O)Nc2cc(OC)ccc2OC)nc1N	-18%	3%	-10%	0%	10µM*	10
Cc1c(C(=O)OCC(=O)c2c(N)n(CC(C)C)c(=O)n(C)c2=O)oc2ccccc12	-1%	2%	-17%	1%	?	-4
Cc1ccc(/C=C/C(=O)OCC(=O)N2CC(=O)Nc3ccccc32)o1	-1%	-3%	?	19%	?	8
CS(=O)(=O)c1nc(S(=O)(=O)c2ccc(Cl)cc2)c(N2CCC(C(N)=O)CC2)s1	-10%	-4%	-5%	?	-49%	-2
O=C(CSc1cccc[n+]1[O-])Nc1cc([N+](=O)[O-])ccc1Cl	4%	0%	-1%	10µM*	2%	-8
CN(c1ccccc1)S(=O)(=O)c1cccc(NC(=O)c2nn(C)c(=O)c3ccccc23)c1	-2%	7%	/	2%	23µM*	-11
CCCCCCN1C[C@@H](n2cc(-c3ccc(F)cc3)nn2)[C@H](O)C[C@@H]1c1ccc(Cl)cc1	/	14%	/	0%	/	/
N#Cc1c(-c2ccccc2)nc(SCC(=O)NC2CCCCC2)[nH]c1=O	0%	0%	?	4%	?	17
O=C(Nc1ccc(Cl)cc1)N1CCN(c2ccc3nnc(-c4ccc(F)cc4)n3n2)CC1	?	1%	-10%	3%	21µM*	-5
Cc1c(C(=O)NCc2ccccc2C(F)(F)F)sc(=O)n1Cc1ccc(Cl)c(Cl)c1	/	/	/	5%	/	/
CN(C)NC1=CC(=[N+]2CCCC2)CC(C)(C)C1	3%	-3%	1%	0%	-14%	-3
Cc1nn(C)c2c1c(-c1ccccc1)cc(=O)n2CC(=O)NC(C)C	-4%	-8%	-11%	4%	?	/
c1ccc(CCNc2nc3ccccc3s2)cc1	-14%	8%	13µM*	3%	?	5
Cc1cccc(N2CCN(c3ncnc4c3nc3n4CCCCC3)CC2C)c1 (stereo unspecified)	16µM*	0%	-16%	-4%	18µM*	/
SMILES	A549 viability	mIDH1 inhibitor	Apoferritin bind	Nrf2 ARE act	Nrf2 block	Giardia killer
CC(=O)c1ccc(N2CCN(C(=O)Nc3ccc(C(C)C)cc3)CC2)cc1	?	-2%	?	2%	7.3µM*	-1
O=C(CSc1nc(-c2ccc(F)cc2)[nH]c1-c1ccc(F)cc1)Nc1ccc2c(c1)OCCO2	?	24%	-6%	-3%	?	/
Cc1ccc(-c2[nH]ncc2/C=N/n2c(COc3ccccc3)nc3ccccc3c2=O)cc1	-6%	-4%	4%	10%	?	0
COc1ccc(-c2nc3ccc(C(=O)NCC(OC)OC)cc3nc2-c2ccc(OC)cc2)cc1	-7%	-2%	-1%	0%	-7%	15
C[C@@H]1[C@H]2CCCC[C@H]2CN(C(=O)OC(C)(C)C)[C@@H]1c1cn(Cc2ccccc2)c2ccc(F)cc12	1%	-4%	/	0%	2%	-25
O=[N+]([O-])c1cccc(-c2nc(-c3ccccc3)no2)c1	15%	2%	2%	4µM*	?	-2
COc1ccc(C(=O)CC(Nc2ccc([N+](=O)[O-])cc2)c2ccc(Cl)cc2)cc1 (stereo unspecified)	?	-1%	-21%	1%	6.5µM*	-11
COc1ccccc1N(/N=C1\Sc2ccccc2C1=O)C(C)=O	-5%	-2%	-13%	14µM*	-1%	-24
COc1ccc(NC(=O)CC2SC(N3CCOCC3)=NC2=O)cc1OC (stereo unspecified)	-4%	8%	/	0%	15µM*	12
Cc1n[nH]c(=S)n1/N=C/c1ccc(-c2ccccc2[N+](=O)[O-])o1	?	-1%	?	10µM*	/	-2
Cc1cc(C)n(CCNC(=O)[C@H]2O[C@@H](n3ccc(N)nc3=O)[C@H](O)[C@@H]2O)n1	/	/	/	0%	/	/
CCCn1nc(NC(=O)c2cccs2)c2cc3ccccc3nc21	/	2%	-9%	0%	18µM*	-1
CNc1oc(-c2ccccc2F)nc1S(=O)(=O)c1ccc(C)cc1	-11%	2%	-7%	3%	26µM*	-11
COc1cc(/C=C(\C#N)c2nc3ccccc3s2)cc([N+](=O)[O-])c1O	21µM*	-1%	-12%	1%	?	?
O=C(CNC(=O)c1ccc(Cl)cc1)OCc1cc(=O)n2nc(C3CC3)sc2n1	2%	-7%	-4%	1%	?	/
CCC1CCCCN1S(=O)(=O)c1ccc(NC(=O)c2ccncc2)cc1 (stereo unspecified)	-15%	4%	?	-1%	8.2µM*	5
